Measurements reported in PubChem BioAssay (NCATS).
Inconclusive results are not listed. The list shows a part of the results. Where a call stands in place of a potency, no number is given. Calls of active or inactive are those of the source. Unless noted, the call rests on the fitted dose curve; in most records, active means well fitted curve in the direction sought with a large enough effect; inconclusive means small, poorly fitted or top-dose-only effect, or another doubt; inactive means no such curve, though single readings can be large; an effect the other way counts as inactive or inconclusive.

Tests used:
[1] = qHTS Assay for Identification of Small Molecule Inducers of Hypoxia Response (AID 2120; active means well fitted curve in the direction sought with a large enough effect in the signal ratio, with a control signal flat, not every such curve was filed as active; the % refers to the signal ratio)
Procedure, shortened: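 HRE-beta-lactamase reporter in CellSensor HRE-bla ME-180 cells, 2500 cells/well in Opti-MEM with 0.5% dialyzed FBS; compounds tested as titration series, 17 h at 37 degrees C. CCF4 substrate 2.5 h at room temperature; AC50 from 460/530 nm ratio.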

[2] = qHTS for differential inhibitors of proliferation of Plasmodium falciparum line W2 (AID 1883); settings: Plasmodium falciparum W2 proliferation inhibition;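 further: potency means the concentration at half of the fitted maximal effect; parasites grown with compound for 72 h before lysis and staining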
[3] = target: Ferritin light chain (Equus caballus) (UniProt P02791); test: qHTS Validation Assay for Identification of Novel General Anesthetics (AID 2323)
Procedure, shortened: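 10 uM horse-spleen apoferritin + 1-AMA (50% saturated, PBS); cpd pin-transferred, 10 min RT. Ex 380/Em 535 nm endpoint. Activity normalized between free 1-AMA and 1-AMA/apoferritin; 4-parameter Hill fit of concentration-response.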

[4] = target: ATP-dependent DNA helicase Q1 (Homo sapiens) (UniProt P46063); test: qHTS Validation Assay for Inhibitors of RecQ-Like Dna Helicase 1 (RECQ1) (AID 2353)
Procedure, shortened: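 50 nM RECQ1T1 preincubated 15 min with compound in Tris pH 8.0 buffer with MgCl2, DTT, Tween-20 and 2.5 ug/ml poly(dI-dC); started with 200 nM TAMRA/BHQ-2 forked duplex and 2 mM ATP. Unwinding read as fluorescence (525/598 nm), two reads 2 h apart.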

[5] = target: RecQ-like DNA helicase BLM (Homo sapiens) (UniProt P54132); test: qHTS Validation Assay for Inhibitors of Bloom's syndrome helicase (BLM) (AID 2364)
Procedure, shortened: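 BLM 50 nM in 25 mM Tris-HCl pH 8.0, 5 mM NaCl, 2 mM MgCl2, 1 mM DTT, 0.01% Tween-20, 2.5 ug/ml poly(dI-dC); 15 min cpd preinc, RT. Start: 200 nM forked DNA + 2 mM ATP (final). TAMRA read, 2 reads 2 h apart.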

[6] = Cytometric Cell-Based qHTS for Inhibitors of the mTORC1 Signaling Pathway in MEF (Tsc2-/-, p53-/-) Cells (AID 2660);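 further: percent of cells above a phospho-rpS6 to PI ratio cutoff in each well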
Procedure, shortened: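 Immunofluorescence qHTS of rpS6 Ser235/236 phosphorylation: MEFs (Tsc2-/-, p53-/-) treated 24 h, 37 C, in DMEM + 10% FBS. Alexa-488 signal normalized to PI count, referenced to rapamycin (7.5 nM) and DMSO; PI cell number recorded for viability.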

[7] = High Content Imaging Cell-Based qHTS for Inhibitors of the mTORC1 Signaling Pathway in MEF (Tsc2-/-, p53-/-) Cells (AID 2666); settings: at 38.3 µM (top of the series);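 further: percent of cells scored positive for phospho-rpS6 Ser235/236 immunostaining by imaging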
Procedure, shortened: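 Read-out: % positive cells per well, with thresholds from highest- and lowest-signal wells, based on phospho-rpS6 (Ser235/236) intensity normalized to Hoechst nuclear stain. Cells: Tsc2-/-, p53-/- MEFs carrying empty vector; compound 24 hrs, 37 degree Celsius.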

[8] = target: Endonuclease 4 (Escherichia coli (strain K12)) (UniProt P0A6C1); test: Counterscreen for APE1 Inhibitors: qHTS Assay for Inhibitors of Endonuclease IV (AID 2565)
Procedure, shortened: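 2 nM enzyme was preincubated with compounds for 15 min at room temperature in 50 mM Tris-HCl pH 7.5, 50 mM NaCl, 2 mM MgCl2, 1 mM DTT, 0.01% Tween-20. 50 nM THF-abasic TAMRA/BHQ-2 duplex substrate started the reaction.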

[9] = target: DNA repair nuclease/redox regulator APEX1 (Homo sapiens) (UniProt P27695); test: Confirmation qHTS Assay for Inhibitors of the Human Apurinic/apyrimidinic Endonuclease 1 (APE1) (AID 2572); settings: purified APE1, fluorogenic abasic-site DNA cleavage; further: potency means the concentration at half of the fitted maximal effect; nearly all actives have a fitted effect of over 30% in size
Procedure, shortened: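 Fluorescence gain at 598 nm (Ex 525 nm) reports APE1 cleavage of a TAMRA/BHQ-2-labelled duplex carrying a tetrahydrofuran abasic site, 50 nM final. Activity taken as third-minus-first kinetic read after 15 min compound preincubation, room temperature.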

[10] = target: DNA repair nuclease/redox regulator APEX1 (Homo sapiens) (UniProt P27695); test: qHTS FP-Based Assay for Inhibitors of the Human Apurinic/apyrimidinic Endonuclease 1 (APE1) (AID 2573)

Chain of Ferritin light chain (Equus caballus) (P02791 2-175 limits assumed): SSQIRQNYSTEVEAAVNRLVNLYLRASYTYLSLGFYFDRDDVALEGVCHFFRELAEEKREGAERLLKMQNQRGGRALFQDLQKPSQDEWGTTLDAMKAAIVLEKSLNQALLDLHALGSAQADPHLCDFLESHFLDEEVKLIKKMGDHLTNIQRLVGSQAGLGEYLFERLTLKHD
Chain of RecQ-like DNA helicase BLM (Homo sapiens) (P54132 whole entry, looked up): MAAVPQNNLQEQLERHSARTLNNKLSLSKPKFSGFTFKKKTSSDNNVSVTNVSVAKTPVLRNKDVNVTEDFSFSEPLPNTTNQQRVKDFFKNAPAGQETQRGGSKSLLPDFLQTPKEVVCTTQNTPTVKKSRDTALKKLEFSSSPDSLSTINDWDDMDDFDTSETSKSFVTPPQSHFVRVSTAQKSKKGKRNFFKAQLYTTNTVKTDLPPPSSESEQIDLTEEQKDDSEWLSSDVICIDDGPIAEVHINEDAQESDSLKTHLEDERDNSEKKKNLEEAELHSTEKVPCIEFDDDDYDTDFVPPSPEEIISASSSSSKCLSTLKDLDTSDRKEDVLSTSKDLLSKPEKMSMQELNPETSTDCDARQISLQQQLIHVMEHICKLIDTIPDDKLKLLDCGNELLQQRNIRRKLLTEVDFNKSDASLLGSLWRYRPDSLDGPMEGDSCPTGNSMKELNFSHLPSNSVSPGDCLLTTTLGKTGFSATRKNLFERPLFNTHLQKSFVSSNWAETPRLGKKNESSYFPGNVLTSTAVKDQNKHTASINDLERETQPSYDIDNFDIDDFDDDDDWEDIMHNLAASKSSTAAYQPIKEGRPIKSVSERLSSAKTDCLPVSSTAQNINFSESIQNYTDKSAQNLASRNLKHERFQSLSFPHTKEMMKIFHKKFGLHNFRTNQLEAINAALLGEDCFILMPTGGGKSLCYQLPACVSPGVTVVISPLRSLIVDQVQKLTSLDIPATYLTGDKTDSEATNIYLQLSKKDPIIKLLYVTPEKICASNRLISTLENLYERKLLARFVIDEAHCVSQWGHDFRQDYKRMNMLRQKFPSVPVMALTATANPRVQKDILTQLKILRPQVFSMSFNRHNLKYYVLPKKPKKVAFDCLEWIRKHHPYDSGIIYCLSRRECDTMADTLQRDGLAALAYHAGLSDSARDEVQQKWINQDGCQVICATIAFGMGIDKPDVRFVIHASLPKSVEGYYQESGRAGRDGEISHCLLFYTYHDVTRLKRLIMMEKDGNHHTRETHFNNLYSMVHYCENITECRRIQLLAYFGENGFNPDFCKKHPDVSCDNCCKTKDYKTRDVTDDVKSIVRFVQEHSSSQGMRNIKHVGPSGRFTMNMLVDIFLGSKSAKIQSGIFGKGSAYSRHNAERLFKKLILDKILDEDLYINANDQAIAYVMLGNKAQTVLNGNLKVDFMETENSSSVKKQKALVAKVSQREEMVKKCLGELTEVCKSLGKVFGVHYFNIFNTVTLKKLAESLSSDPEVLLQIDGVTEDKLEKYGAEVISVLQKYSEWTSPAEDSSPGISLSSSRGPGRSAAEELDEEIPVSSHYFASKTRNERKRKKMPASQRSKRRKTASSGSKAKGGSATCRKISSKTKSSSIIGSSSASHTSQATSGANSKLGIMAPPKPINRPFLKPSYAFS
Chain of DNA repair nuclease/redox regulator APEX1 (Homo sapiens) (P27695 whole entry, looked up): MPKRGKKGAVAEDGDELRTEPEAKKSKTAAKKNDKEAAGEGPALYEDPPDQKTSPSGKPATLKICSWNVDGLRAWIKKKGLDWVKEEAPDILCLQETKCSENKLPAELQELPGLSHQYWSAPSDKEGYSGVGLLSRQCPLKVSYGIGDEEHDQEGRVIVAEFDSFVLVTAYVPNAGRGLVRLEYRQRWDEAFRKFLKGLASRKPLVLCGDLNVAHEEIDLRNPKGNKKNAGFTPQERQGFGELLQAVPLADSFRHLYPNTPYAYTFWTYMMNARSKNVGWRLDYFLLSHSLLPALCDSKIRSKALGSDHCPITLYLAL
Chain of ATP-dependent DNA helicase Q1 (Homo sapiens) (P46063 whole entry, looked up): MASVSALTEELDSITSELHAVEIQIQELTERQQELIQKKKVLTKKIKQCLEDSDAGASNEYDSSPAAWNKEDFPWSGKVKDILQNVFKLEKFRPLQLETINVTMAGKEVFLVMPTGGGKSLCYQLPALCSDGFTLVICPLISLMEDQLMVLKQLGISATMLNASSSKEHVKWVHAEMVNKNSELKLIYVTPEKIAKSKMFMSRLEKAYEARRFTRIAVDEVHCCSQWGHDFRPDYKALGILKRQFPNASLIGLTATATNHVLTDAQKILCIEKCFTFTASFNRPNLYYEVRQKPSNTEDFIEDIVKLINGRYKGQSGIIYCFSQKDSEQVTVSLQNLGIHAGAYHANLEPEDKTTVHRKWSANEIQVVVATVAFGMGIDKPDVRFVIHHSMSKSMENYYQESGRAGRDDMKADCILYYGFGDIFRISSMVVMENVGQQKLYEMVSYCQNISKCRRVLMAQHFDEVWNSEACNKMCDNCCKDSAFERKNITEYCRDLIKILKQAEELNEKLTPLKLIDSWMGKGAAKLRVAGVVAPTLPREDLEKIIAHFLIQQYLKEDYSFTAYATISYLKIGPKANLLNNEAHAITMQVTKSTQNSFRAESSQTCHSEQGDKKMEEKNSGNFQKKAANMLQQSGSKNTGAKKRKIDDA

With IC(I)I the outcome [1] was “inactive”.
With CCOC(C)=O the outcome [1] was “inactive”.
For CC[N+](C)(C)Cc1ccccc1Br, the Potency [2] was 11.2 µM (active), the outcome [3] was “inactive” and the outcome [4] was “inactive”. The outcome [5] was “inactive”.
With CCCCCCCC/C=C\CCCCCCCC(=O)O the outcome [1] was “inactive”.
For CC(C)=O, the outcome [1] was “inactive”.
With O=S(=O)(O)O the outcome [1] was “inactive”.
For CN1Cc2c(N)cccc2C(c2ccccc2)C1 (centres undefined), the outcome [3] was “inactive”, the outcome [4] was “inactive” and the outcome [5] was “inactive”. For the same compound, the outcome [6] was “inactive” and the outcome [7] was “inactive”.
With Oc1cc(O)c2c(c1)OC(c1ccc(O)c(O)c1)C(O)C2 (centres undefined) the outcome [8] was “inactive”, the Potency [9] was 2.51 µM (active) and the outcome [10] was “inactive”.
In the case of Cc1ccccc1, the outcome [1] is reported as “inactive”.
In the case of CCCCCCCC(=O)O, the outcome [1] is reported as “inactive”.
With CCCCC/C=C\C/C=C\CCCCCCCC(=O)O the outcome [1] was “inactive”.
In the case of CC1=C2[C@@H]([C@H](C)CC[C@H]2/C=C(\C)C(=O)O)[C@H](O)C1, the outcome [1] is reported as “inactive”.
With CC1=C(/C=C/C(C)=C/C=C/C(C)=C/CO)C(C)(C)CCC1 the outcome [1] was “inactive”.
In the case of Nc1ccn([C@H]2CS[C@@H](CO)O2)c(=O)n1, the outcome [1] is reported as “inactive”.
For CC(O)CO (centres undefined), the outcome [1] was “inactive”.
